This is an account of results in PubChem BioAssay (NCATS).

Molecules are shown by their SMILES. Results filed as inconclusive are left out. Where a call stands in place of a potency, no number is given. Activity calls are given as the source filed them. Calls follow the shape of the dose curve; as a rule, active = well fitted cell-killing curve with a large enough effect; inconclusive = small, poorly fitted or top-dose-only effect; inactive = flat fitted curve, though single readings scatter.
Potency is read from the fitted curve at half-maximal effect.

This test can be described thus: Cell Viability - LYMP2-013 (AID 970). Also: nearly all actives have a fitted effect of over 55% in size. As to conditions: LYMP2-013 lymphoblastoid cells viability; series mostly up to 92.2 µM. The text has this: NIH Chemical Genomics Center [NCGC]
NIH Molecular Libraries Screening Centers Network [MLSCN]
National Institutes of Environmental Health Sciences [NIEHS]
National Toxicology Program [NTP]
We have developed a 1536-well cell-based assay for quantitative high throughput screening (qHTS) against a number of cell lines to determine in vitro cytotoxicity of small molecules. This particular assay uses a human lymphoblastoid cell line (LYMP2-013) purchased from Coriell Institute for Medical Research.
NCGC Assay Protocol Summary:
The CellTiter-Glo luminescent cell viability assay (Promega) is a homogeneous method to measure the number of viable cells in culture. The end point readout of this assay is based on quantitation of intracellular ATP, an indicator of metabolic activity, using the luciferase reaction. Luciferase catalyzes the oxidation of beetle Luciferin to oxyluciferin and light in the presence of ATP. The luminescent signal is proportional to amount of ATP present.
Using the CellTiter-Glo luminescent cell viability assay, the amount of cellular ATP was measured in the lymphoblastoid cell line with complete culture medium following compound treatment for 24 hours. The assay was performed in opaque white Kalypsys 1536-well plates. In the screen, tetraoctylammonium bromide was used as positive control. Library compounds were measured for their ability to cause acute toxicity in the cell line, as reflected by a decrease in intracellular ATP levels, in a concentration-dependent manner. […] AC50 values were determined from concentration-response data modeled with the standard Hill equation.
qHTS protocol for CellTiter Glo lymphoblastoid cellular assay
[Step] [Parameter] [Value] [Description]
1. Reagent; 5 uL; 2500 lymphoblastoid cells/well
2. Time; 5 hr; 37 C incubation
4. Controls; 23 nL; Tetraoctylammonium bromide 6.4pM to 92 uM
5. Time; 24 hr; 37 C incubation
6. Reagent; 5 uL; CellTiter Glo reagent
7. Time; 30 min; Room Temperature
8. Detection; Luminescence; Viewlux plate reader
Keywords: cell viability, cytotoxicity, lymphoblastoid cell line, luminescence, NTPHTS, NTPHTS_NCGC, NIEHS, DSSTox, MLSMR, MLSCN, NIH Roadmap, qHTS, NCGC
With `Cc1ccccc1OCC1CO1` (stereo not given), the Potency result was “inactive”.

As to `O=C(O)c1cc(N=Nc2ccc([N+](=O)[O-])cc2)ccc1O`, the Potency entry is “inactive”.

In the case of `S=C(NC1CCCCC1)NC1CCCCC1`, the Potency result is “inactive”.

With `CCN(CC)c1ccc2c(C)cc(=O)oc2c1`, the Potency result was “inactive”.

In the case of `CCCCCCCC/C=C\CCCCCCCC(=O)N(CCO)CCO`, the Potency entry was “inactive”.

For the compound `O=c1[nH]ncc2ccccc12`, the Potency result is “inactive”.

Regarding `Nc1ccc2c(c1)C(=O)c1ccccc1C2=O`, the Potency result is “inactive”.

Take `CC(=O)Nc1cccc(C)c1`: the Potency result was “inactive”.

As to `Cc1c(N)cccc1Cl`, the Potency result is “inactive”.

Turning to `C/C(Cl)=C/CCl`, the Potency entry is “inactive”.

Regarding `Cc1ccc(S(N)(=O)=O)cc1`, the Potency result was “inactive”.

With `CCNC(=S)NCC`, the Potency entry was “inactive”.

With `c1ccc(Nc2cccc3ccccc23)cc1`, the Potency entry is “inactive”.

In the case of `O=C1OC(=O)c2ccccc21`, the Potency result was “inactive”.

In the case of `Nc1cnn([C@@H]2O[C@H](CO)[C@@H](O)[C@H]2O)c(=O)n1`, the Potency result is “inactive”.

As for `Cc1ccc(O)c(N)c1`, the Potency was 79.4 µM (active).

For `Oc1cc2c(cc1O)[C@H]1c3ccc(O)c(O)c3OC[C@@]1(O)C2`, the Potency was 31.6 µM (active).

In the case of `Nc1ccc(N=Nc2ccccc2)c(N)c1`, the Potency entry is “inactive”.

On to `Brc1ccc(-c2ccccc2)cc1`, for which the Potency entry was “inactive”.

With `C[Si](C)(C)Cl`, the Potency entry was “inactive”.

In the case of `CC(=O)OC(C(=O)c1ccccc1)c1ccccc1` (stereo not given), the Potency result was “inactive”.

Consider `CCCCCCc1ccc(-c2ccc(C#N)cc2)cc1`, for which the Potency result is “inactive”.

For `CCCCNCC`, the Potency result was “inactive”.

Take `NC(=O)c1ccc([N+](=O)[O-])cc1`: the Potency result is “inactive”.

`CCc1ccc(C(c2ccc(CC)cc2)C(Cl)Cl)cc1`: the Potency entry is “inactive”.

On to `C[C@@H]1CC2(OC(O)[C@]3(C)O[C@H]23)O[C@H]2C[C@@]3(C)[C@@H]4CC[C@H]5C(C)(C)C(O[C@@H]6OC[C@@H](O)[C@H](O)[C@H]6O)CC[C@@]56C[C@@]46CC[C@]3(C)[C@@H]12` (stereo not given in full), for which the Potency result was “inactive”.

As to `c1c[nH]cn1`, the Potency result was “inactive”.

As to `c1ccc(SCCSc2ccccc2)cc1`, the Potency result is “inactive”.

In the case of `Nc1cc([N+](=O)[O-])ccc1O`, the Potency entry was “inactive”.

Take `Nc1ccccc1O`: the Potency entry was “inactive”.

Consider `CCCC(=O)OC(=O)CCC`, for which the Potency result was “inactive”.

With `Cc1cc(=O)oc2cc(O)cc(O)c12`, the Potency result was “inactive”.

As for `Nc1cc(C(=O)O)c(O)c(S(=O)(=O)O)c1`, the Potency result was “inactive”.

In the case of `CC(C)(C)C(=O)C1C(=O)c2ccccc2C1=O`, the Potency result was “inactive”.

With `CC(=O)c1ccc(Cl)c(Cl)c1Cl`, the Potency result is “inactive”.

For the compound `CC(C)COC(=O)COc1cc(Cl)c(Cl)cc1Cl`, the Potency result is “inactive”.

`O=C(O)/C=C/c1ccc(/C=C/C(=O)O)cc1`: the Potency result is “inactive”.

Consider `Brc1cc(Oc2cc(Br)c(Br)c(Br)c2Br)c(Br)c(Br)c1Br`, for which the Potency result was “inactive”.

As to `Cc1cc2nc(N)sc2cc1C`, the Potency result is “inactive”.

Turning to `NC(=O)Nc1nc2ccccc2[nH]1`, the Potency result was “inactive”.
